Screens as filed in PubChem.
Rows were chosen to be rich in hits. Some 5.8% of all compounds tested hit in one or more screens of this group.
GBA activity: Glucocerebrosidase; Lysosomal acid glucosylceramidase (Homo sapiens), P04062; purified enzyme, resorufin glucoside fluorescence (screen aimed at inhibitors), 20 min; actives 1.1% (n = 48,000); AID 360, 2006; Potency, µM; in the data active = potency below about 15 µM; inconclusive = mostly about 16 µM to 33 µM;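 also: the screen sought inhibitors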
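Compounds titrated against 0.2 nM normal enzyme, 30 uM resorufin beta-D-glucopyranoside substrate, citrate/phosphate buffer with taurocholate and tween-20, pH 5.9. Reaction ran 20 min at room temperature; fluorescence (Ex 548/Em 600) gave AC50.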
Luciferase inh: qHTS Assay for Inhibitors of Firefly Luciferase; AID 411, 2009; purified firefly luciferase, luminescence, 8 min; Luciferin 4-monooxygenase (Photinus pyralis), P08659; actives 2.2% (n = 72,000); Potency, µM (highest dose often 57.1 µM), for inactives: at the top dose activity change, negative = inhibition, hits mostly inhibitors; also: % is scaled to controls: 0 for no effect and ±100 for the full control effect; nearly all actives have a fitted effect of over 40% in size
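Compounds were tested as concentration series (qHTS) against purified P. pyralis luciferase with luciferin and 10 uM ATP in 50 mM imidazole pH 7.2, 50 mM KCl, 7 mM MgCl2, 0.01% Tween 20, 0.05% BSA. Luminescence was read after 8 min at ambient temperature.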
TSHR agonist: qHTS Assay for Agonists of the Thyroid Stimulating Hormone Receptor. HEK293-CNG-TSHR cells (CNG channel as cAMP sensor), membrane potential dye, cAMP. Potency, µM (highest dose often 57.1 µM), for inactives: at the top dose activation, most hits filed as activators. actives 0.48% (n = 73,000); active = well fitted activation curve with a large enough effect in the main read-out, with a control signal flat, not every such curve was filed as active; inconclusive = small, poorly fitted or top-dose-only effect, or a change in a side signal; inactive = no such curve, though single readings can be large or run the other way; % of control where 0% means no effect;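 also: the control signal comes from parental cells without the receptor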
Target sequence (P16473 whole entry, looked up): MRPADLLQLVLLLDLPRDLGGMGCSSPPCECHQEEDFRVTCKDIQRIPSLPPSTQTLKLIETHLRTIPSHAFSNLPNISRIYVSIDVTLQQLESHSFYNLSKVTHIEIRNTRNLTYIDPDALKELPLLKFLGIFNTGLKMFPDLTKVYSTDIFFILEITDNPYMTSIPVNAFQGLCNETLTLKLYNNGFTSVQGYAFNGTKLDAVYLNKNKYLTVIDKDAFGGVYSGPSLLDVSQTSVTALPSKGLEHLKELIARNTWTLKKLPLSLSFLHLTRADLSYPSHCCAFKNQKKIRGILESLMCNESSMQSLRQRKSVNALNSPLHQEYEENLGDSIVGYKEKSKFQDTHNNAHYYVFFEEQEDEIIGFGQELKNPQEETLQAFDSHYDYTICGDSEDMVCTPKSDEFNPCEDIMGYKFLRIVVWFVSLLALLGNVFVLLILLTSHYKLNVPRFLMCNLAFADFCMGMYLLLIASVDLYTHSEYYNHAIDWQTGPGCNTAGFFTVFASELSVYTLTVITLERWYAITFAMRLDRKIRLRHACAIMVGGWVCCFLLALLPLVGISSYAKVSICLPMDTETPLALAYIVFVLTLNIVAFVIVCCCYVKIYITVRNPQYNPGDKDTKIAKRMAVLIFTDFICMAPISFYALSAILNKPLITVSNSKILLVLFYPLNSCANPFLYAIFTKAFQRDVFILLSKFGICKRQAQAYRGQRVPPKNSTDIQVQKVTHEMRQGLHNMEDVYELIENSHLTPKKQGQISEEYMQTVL
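cAMP rise detected as CNG-channel membrane depolarization by fluorescent dye (emission 590 nm), 30 min after compound, following 60 min dye loading containing 100 uM RO 20-1724 at room temperature. Cells: TSHR/CNG HEK 293, with parental CNG HEK 293 as control.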
PK Bst: Pyruvate Kinase. actives 1.2% (n = 51,000). AID 361, 2006. Potency, µM. purified pyruvate kinase, luminescence ATP production; ribose 5-phosphate activator present at AC10; in the data active = potency below about 11 µM; inconclusive = mostly about 12 µM to 25 µM;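 the screen sought inhibitors and activators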;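 also: scaled between full activation by ribose 5 phosphate and full inhibition by luteolin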
HEK293 cAMP ctrl: qHTS Assay for Agonists of the Thyroid Stimulating Hormone Receptor: Activators of Intracellular cAMP Concentrations in Parental HEK 293; Potency, µM (titrated, usually from 57.1 µM), for inactives: at the highest dose activation, most hits filed as activators; parental HEK293 CNG cAMP sensor, membrane potential fluorescence; AID 938, 2007; actives 2.5% (n = 73,000); also: % of control where 0% means no effect; nearly all actives have a fitted effect of over 55% in size
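Counterscreen for endogenous-receptor signalling: CNG-channel HEK 293 cells report cAMP rise by membrane depolarization. After 60 min dye equilibration with 100 uM RO 20-1724, compounds incubated 30 min before bottom-read fluorescence at 590 nm.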
Active calls of the source: *; i = inactive; ? = inconclusive; / = not tested or not shown; ! = a repeat was not active; [ ] = dose if it differs, or a comment. Unless noted, calls follow the shape of the dose curve; as a rule, active = well fitted curve in the direction sought with a large enough effect; inconclusive = small, poorly fitted or top-dose-only effect, or another doubt; inactive = no such curve, though single readings can be large; an effect the other way counts as inactive or inconclusive. Potency is read from the fitted curve at half-maximal effect.

SMILES	GBA activity	Luciferase inh	TSHR agonist	PK Bst	HEK293 cAMP ctrl
CC(C)C(NC(=O)C1CCCCC1)C(=O)Nc1ccc2c(c1)OCCO2 (stereo not given)	>76.9	12.6µM*	2.8%	?	21.1%
c1ccc(-n2nnnc2SCc2cccc3nsnc23)cc1	>76.9	0.0%	?	>57	20µM*
COc1ccc(-c2nc3c(Br)c(N)c(Br)cc3o2)cc1	/	2.51µM*	/	?	/
Cc1ccc(OC[C@H](O)[C@H](C)NC(C)C)c2c1CCC2	/	-2.7%	?	/	39.8µM*!
Cc1cn([C@H]2C[C@H](O)[C@@H](COC(N)=O)O2)c(=O)[nH]c1=O	/	1.4%[11.4 µM]	9.9%[11.4 µM]	/	-3.2%[11.4 µM]
COc1ccc(N2CCN(Cc3nc(N)nc(N4CCCc5ccccc54)n3)CC2)cc1	7.62*	3.4%	/	>57	1.5%
CCCC[C@@H]1C[C@H]1C(NC(=O)c1ccco1)c1ccc(-c2ccccc2)cc1 (stereo not given in full)	/	/	-5.2%	/	17.2%
COc1ccc(-n2nc(C(=O)NCc3ccco3)c3c4ccccc4n(C)c3c2=O)cc1	>76.9	1.8%	?	>57	10µM*
CN(C)c1ccc(/C=N\NC(=O)c2cnc3ccccc3c2)cc1	/	-13.3%[11.4 µM]	-7.2%[11.4 µM]	/	-3.3%[11.4 µM]
Cc1ccc(NC(=O)c2c(O)c3ccccc3n(C)c2=O)nc1	>76.9	-1.0%	?	>57	?
CCOC(=O)N1CCN(C(=O)c2cnn3c(C(F)F)cc(-c4ccc(C)cc4)nc23)CC1	>76.9	-0.9%	?	>57	?
Cc1cc2nc(-c3cccc(NC(=O)c4ccc(Br)o4)c3C)oc2cc1C	/	7.94µM*	?	/	?
CCN(CC)c1ccc2cc(-c3nc4ccccc4[nH]3)c(=O)oc2c1	/	0.0398µM*	-8.7%[11.4 µM]	/	-3.6%[11.4 µM]
N#CCCn1c(=O)c(-c2ccc(Cl)cc2)nc2cnc(Nc3ccccc3)nc21	/	1.1%[11.4 µM]	-11.6%	/	6.4%
Cc1cc(NC(=O)c2ccccc2)ncc1NC(=O)c1ccco1	>76.9	25.1µM*	-3.2%	i	-4.5%
Cc1cccc(CNc2ncnc3ccc(-c4cccc(C#N)c4)cc23)c1	/	1.3%[2.29 µM]	?	/	?
COCCn1c(N)c(C(=O)NCC2CCCO2)c2nc3ccccc3nc21 (stereo not given)	/	0.2%[25.5 µM]	/	>25.6	/
O=C(CCCN=C1NS(=O)(=O)c2ccccc21)OCC(=O)N1CCc2ccccc21	>76.9	31.6µM*	5.7%	>57	-13.2%
Nc1nc(CSc2nnnn2-c2ccccc2)nc(N2CCCc3ccccc32)n1	>76.9	3.1%	1.1%	>57	9.0%
O=c1oc2ccccc2n1CSC1=NCCS1	>76.9	3.8%	17.8%	>57	-2.3%
Brc1ccc2[nH]c3nc(SCCN4CCOCC4)nnc3c2c1	9.59*	-1.8%	-1.9%[11.4 µM]	>57	-6.6%
O=C(Nc1cccc2ccccc12)OC1C=CS(=O)(=O)C1 (stereo not given)	>76.9	-1.2%	?	>57	31.6µM*
CCCC1C(c2ccco2)NC(c2ccco2)CC1(C)O (stereo not given)	>76.9	12.6µM*	13.7%	?	-11.7%
COc1ccc(CN(C)CC(=O)c2c(N)n(Cc3ccccc3)c(=O)n(C)c2=O)c(OC)c1	?	-1.4%	?	>57	?
O=C(Nc1ccc(N2CCN(C(=O)c3ccccc3)CC2)cc1)c1ccc(Br)o1	>76.9	1.6%	-15.1%	>57	-9.7%
SMILES	GBA activity	Luciferase inh	TSHR agonist	PK Bst	HEK293 cAMP ctrl
O=C(Cn1cnc2ccccc2c1=O)NCCC(=O)Nc1ccc2c(c1)OCCO2	>76.9	1.8%	-2.2%	>57	2.6%
CCCCn1c(SCc2nnc(-c3ccccc3)o2)nc2c1c(=O)n(C)c(=O)n2C	>76.9	2.8%	?	>57	25.1µM*
COc1ncc2nc(-c3ccccc3)c(=O)n(C)c2n1	/	1.7%[11.4 µM]	39.6%	/	-1.7%
COc1ccc2c(c1)c(CC(=O)O)c(C)n2Cc1ccc(F)cc1	/	-0.3%	?	/	?
COc1ccc2c(c1)c(=O)c(Br)c(C)n2Cc1ccccc1	/	-2.0%	?	/	31.6µM*
C[C@H](Oc1ccc(Oc2cnc3ccc(Cl)cc3n2)cc1)C(=O)O	/	0.7%[11.4 µM]	1.1%[11.4 µM]	/	2.9%[11.4 µM]
CC(C)[C@H](NC(=O)OC(C)(C)C)[C@@H](O)CC(=O)OC(C)(C)C	/	1.5%[11.4 µM]	-7.8%[11.4 µM]	/	-3.5%[11.4 µM]
CCCCCCN1CC(O)=C(c2nc3ccccc3[nH]2)C1=N	11*	-0.5%	-1.6%	>57	-5.5%
c1ccc(-c2nn3c(C4COc5ccccc5O4)nnc3s2)cc1 (stereo not given)	>76.9	-1.6%	19.5%	>57	8.6%
CCn1cnc2sc(-c3ccccc3)cc2c1=O	>76.9	12.6µM*	-2.0%	?	6.1%
Cc1cc(C)c2c(SCc3ccc(Cl)cc3Cl)nc(N)nc2n1	/	0.9%[11.4 µM]	8.3%[11.4 µM]	/	7.4%[11.4 µM]
CC(Oc1ccccc1Br)C(=O)N1CCc2ccccc21 (stereo not given)	>76.9	-4.5%	?	>57	?
COc1ccc(C(=O)Oc2ccc(/C=N/O)cc2)cc1	/	12.6µM*	25.4%	/	9.9%
Cc1noc(C)c1C(=O)N1CCC2(CCCN(C(c3ccccc3)c3ccccc3)C2)CC1	/	1.6%[11.4 µM]	?	/	?
CC(=O)c1cccc(NC(=O)Nc2ccc3c(c2)N(C)C(=O)CS3)c1	>76.9	15.8µM*	5.2%	i	-1.6%
C[C@@H]1Nc2ccc(Cl)cc2S(=O)(=O)N1	/	0.7%	-7.3%	/	-12.7%
c1ccc(Cn2nnnc2C(c2cccs2)N2CCc3ccccc3C2)cc1 (stereo not given)	>76.9	5.2%	?	>57	10µM*
C=CCNc1nc(N)c(C(=O)c2ccc3c(c2)OCO3)s1	i	-15.5%	-9.3%	>57	-6.5%
COc1ccccc1Nc1nc(N)nc(-c2cc3ccccc3o2)n1	>76.9	-23.0%	17.4%	/	7.3%
Nc1nc(Nc2ccccc2)nc2c1ncn2[C@@H]1O[C@@H](CO)[C@H](O)[C@@H]1O	/	-5.3%	3.8%	/	-3.5%
C1OCOCO1	/	/	?	/	-1.4%
O=C(CCN1C(=O)c2ccccc2C1=O)N1CCN(C(=O)c2ccccc2)CC1	>76.9	0.2%	25.1µM*	>57	28.5%
CCCn1c(SCC(N)=O)nc2c(c1=O)C1(CCCC1)Cc1ccccc1-2	/	-0.3%[25.5 µM]	/	>25.6	/
COC(=O)c1ccccc1NC(=O)Cn1c(-c2nonc2N)nc2ccccc21	>76.9	-0.6%	?	>57	15.8µM*
CC(=O)Nc1cccc(C)c1	/	/	3.6%	/	11.7%
CCN(Cc1ccccc1)Cc1cc(OC)cc(OC)c1	/	-0.9%	?	/	5.01µM*
COc1ccc(C(c2nnnn2C2CCCC2)N2CCC(C)CC2)cc1 (stereo not given)	>76.9	-2.5%	?	>57	20µM*
CN1CCN(CCc2ccc(Cl)c(Cl)c2)CC1	/	?	9.0%	/	13.1%
Cc1cc2ncc(C(=O)Nc3ccccc3)c(C)n2n1	>76.9	0.8%	-16.9%	>57	0.9%
COc1ccccc1C1C=C(c2ccccc2)Nc2nnnn21 (stereo not given)	/	1.2%	?	/	3.98µM*
